The term inhibition denotes the change of the read-out against control, counted positive when it falls.

The values that follow come from ChEMBL document CHEMBL3433997, “St. Jude Leishmania screening dataset” (2016).

For the experiment, the target named is Solute carrier family 2, facilitated glucose transporter member 1 (Homo sapiens) (UniProt P11166). Put plainly: ST_JUDE_LEISH: Cytotoxicity at 2uM final concentration against transgenic Leishmania Mexicana promastigotes LmGLUT1 that are glucose transport deficient and complemented with the human glucose transporter GLUT1. Activity is measured by DNA content using SYBR green in vitro. It counts as functional.
Sequence of Solute carrier family 2, facilitated glucose transporter member 1 (Homo sapiens) (P11166 whole entry): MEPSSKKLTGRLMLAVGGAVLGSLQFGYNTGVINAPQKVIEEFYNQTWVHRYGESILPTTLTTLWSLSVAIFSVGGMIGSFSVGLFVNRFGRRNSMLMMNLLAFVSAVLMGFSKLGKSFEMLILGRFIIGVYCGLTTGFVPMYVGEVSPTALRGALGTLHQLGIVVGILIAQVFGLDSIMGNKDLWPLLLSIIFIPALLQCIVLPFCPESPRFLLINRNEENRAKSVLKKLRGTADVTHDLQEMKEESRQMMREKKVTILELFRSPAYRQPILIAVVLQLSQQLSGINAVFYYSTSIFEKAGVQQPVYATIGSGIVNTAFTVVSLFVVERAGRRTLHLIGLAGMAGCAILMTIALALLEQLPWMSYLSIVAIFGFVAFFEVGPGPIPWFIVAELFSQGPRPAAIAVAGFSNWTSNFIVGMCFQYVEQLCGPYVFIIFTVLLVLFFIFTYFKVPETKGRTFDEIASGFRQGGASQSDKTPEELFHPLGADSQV
Take `COc1ccc(NS(=O)(=O)c2ccc(C(=O)Nc3ccc(OC(F)(F)F)cc3)cc2)cc1N1CCN(CC2CC2)CC1`: the inhibition turned out to be 6.41%.
In the case of `COc1ccc(CCNC(=O)c2cc(C)ccc2O)cc1-c1ccc(C(C)(C)C)cc1`, the inhibition came out at 4.36%.
The figure for `Cc1ccc2c(c1)c(-c1ccccc1)c(-c1ccccc1)n2CC(O)CN1CCN(CC=Cc2ccccc2)CC1` (stereo not given) is 0.38%; for `CCNC(=O)Nc1ccc(-c2cnc(N)c(-c3nc4ccc(OC)cc4[nH]3)c2)cc1` it is 3.5%.
The figure for `CN1CCC(NCc2cccc(-c3cnc(NCc4ccccc4)nc3)c2)CC1` is 0.74%; for `CN1CCN(c2cc(NC(=O)c3ccc(-c4ccc(C#N)cc4)cc3)ccc2Cl)CC1` it is 0.4%.
Regarding `CCn1ncc2c(N3CCCC3=O)cc(C(=O)N[C@@H](Cc3ccccc3)[C@H](O)CNC(C)(C)c3cccc(OC)c3)cc21`, the inhibition amounted to 2.35%.
For the compound `Cc1cccc2nc(-c3ccc(-c4ccc(NC(=O)Nc5cccc(C#N)c5)cc4)s3)[nH]c12`, the inhibition was determined as 9.25%.
To `O=C1NC(c2ccc(N3CCCCCC3)cc2)Nc2ccccc21` (stereo not given) belongs 6.32%; to `NC1CCN(Cc2cccc(-c3ccc(-c4nc5ccccc5[nH]4)s3)c2)C1` (stereo not given), 3.94%; to `CNC(=O)Cc1ccc(C(=O)Nc2cccc(-c3cccc(-c4nc5cccc(C)c5[nH]4)c3)c2)cc1`, -2.05%.
To `CCc1c(C)nc(-n2nc(C)cc2NC(=O)CCc2ccccc2)[nH]c1=O` belongs 0.86%.
For the compound `Cc1ccc(-n2nc(-c3ccccc3)c3cc(C(=O)NCCN)sc32)cc1`, the inhibition is -2.29%.
To `COc1cc(Cc2cnc(N)nc2N)cc(OCCCCC#N)c1OC` belongs 2.09%; to `N#Cc1c(N)n(CCc2ccc(F)cc2)c2nc3ccccc3nc12`, 1.05%.
